Experimental data as given in PubChem BioAssay AID652154 (Broad Institute, 2013).
In all, about 360,000 compounds went through this assay and about 4,200 (1.2%) were called active.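 How the source made its calls: active means mean replicate inhibition at least 60% with every replicate also reaching 60%; inconclusive means only one of the two criteria is met; inactive means mean below 60% and not all replicates reaching 60%.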 What follows is part of a selection rich in actives, with near analogues and random picks from the rest.

Assay: PAX8 transcriptional activity inhibition in RMG-I – RMG-I cells, luciferase, single concentration, primary screen (AID 652154);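 further: luciferase light reporting Pax8 driven TPO promoter activity; plate controls were median of neutral control wells for no effect and mitoxantrone controls for full effect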
Conditions: RMG-I TPO-luciferase reporter, SteadyGlo, 24 h; at 12.6 µM; stronger effect = higher value

Row | SMILES | inhibition
1 | O=C(N/N=C/c1ccccc1O)/C(=C/c1ccccc1)CCO | 8.09% (inactive)
2 | CC1(C)CC(=O)C=C(N2CCOCC2)C1 | 7.18% (inactive)
3 | Cn1c(=O)n(C)c2cc(C(=O)Nc3ccc(Br)cc3)ccc21 | -6.12% (inactive)
4 | COCC(=O)N(C)C[C@H]1[C@@H](c2ccc(-c3cccnc3)cc2)[C@H](CO)N1C(C)=O | 0.314% (inactive)
5 | C[C@H](CO)N1C[C@H](C)[C@@H](CN(C)S(=O)(=O)c2cccc(F)c2)Oc2cc(C#CCN(C)C)ccc2S1(=O)=O | 14.6% (inactive)
6 | O=C(NC1CCCCC1)N[C@H]1CC[C@H](CCNS(=O)(=O)c2ccc(F)cc2)O[C@H]1CO | 1.61% (inactive)
7 | CNC(=O)C[C@H]1CC[C@H]2[C@H](COc3ccc(NC(=O)c4cc(C)on4)cc3C(=O)N2C)O1 | 57.2% (inactive)
8 | C[C@@H]1CN([C@H](C)CO)C(=O)c2cc(NS(=O)(=O)c3ccccc3)ccc2O[C@@H](C)CCCCO[C@H]1CN(C)S(=O)(=O)c1ccc(Cl)cc1 | 73.3% (active)
9 | CCC(=O)Nc1ccc2c(c1)C(=O)N(C)C[C@H](OC)[C@H](C)CN(CCC(F)(F)F)[C@H](C)CO2 | -9.12% (inactive)
10 | COc1ccc(CN(C)C[C@@H]2OCCCC[C@@H](C)Oc3ccc(NC(=O)Nc4ccc(C(F)(F)F)cc4)cc3C(=O)N([C@H](C)CO)C[C@H]2C)cc1 | -16.7% (inactive)
11 | O=C(C[C@@H]1CC[C@H]2[C@@H](COC[C@@H](O)CN2S(=O)(=O)c2cccc(Cl)c2)O1)N1CCCCC1 | -3.53% (inactive)
12 | O=C(C[C@@H]1CC[C@H]2[C@@H](COC[C@H](O)CN2Cc2ccc(F)cc2)O1)N1CCc2ccccc2C1 | -7.32% (inactive)
13 | C[C@@H]1CN([C@H](C)CO)C(=O)Cc2cc(NC(=O)C3CC3)ccc2O[C@H]1CN(C)Cc1ccc(Cl)c(Cl)c1 | 11.3% (inactive)
14 | CC(=O)Nc1ccc2c(c1)C(=O)N(C)[C@@H]1CC[C@H](CC(=O)NCc3ccccc3)O[C@H]1CO2 | -2.89% (inactive)
15 | CCCN(C)C[C@H]1OCCCC[C@@H](C)Oc2ccc(NC(=O)CCC(F)(F)F)cc2C(=O)N([C@H](C)CO)C[C@H]1C | 8.93% (inactive)
16 | COc1cc2c(cc1OC)CN(C(=O)c1cc(S(=O)(=O)N3CCCCC3)ccc1Cl)CC2 | -3.73% (inactive)
17 | O=C(Nc1ccccc1)N[C@@H]1CC[C@H](CCNS(=O)(=O)c2ccccc2F)O[C@@H]1CO | -8.59% (inactive)
18 | COc1ccc(S(=O)(=O)N2CCCCN3[C@H](C2)[C@H](c2ccc(C4=CCCC4)cc2)[C@@H]3CO)cc1 | 9.85% (inactive)
19 | C/C=C/c1ccccc1[C@@H]1[C@@H](CO)N(S(=O)(=O)c2cccc(F)c2)[C@H]1C#N | -12.9% (inactive)
20 | C/C=C/c1ccc([C@H]2[C@@H](CO)N(C(=O)CN(C)C)C23CN(C(=O)C2CCCC2)C3)cc1 | -21.3% (inactive)
21 | CC(C)NC(=O)N[C@@H]1CC[C@H](CCn2cc(-c3ccccc3)nn2)O[C@H]1CO | -6.01% (inactive)
22 | COc1ccc(C(=O)NC(=S)NNC(=O)c2c(-c3ccccc3)noc2C)cc1 | 103% (active)
23 | O=C(C[C@@H]1CC[C@H](NS(=O)(=O)c2cccc(F)c2)[C@H](CO)O1)N1CCCCC1 | 2.78% (inactive)

Row | SMILES | inhibition
24 | C/C=C/c1ccc([C@H]2[C@@H](CNC(=O)NC(C)C)N(C(=O)C3CCC3)[C@H]2CO)cc1 | 6.6% (inactive)
25 | C[C@@H]1CCCCO[C@@H](CN(C)Cc2ccc(C(F)(F)F)cc2)[C@@H](C)CN([C@H](C)CO)C(=O)c2cc(NC(=O)Nc3ccccc3)ccc2O1 | -1.66% (inactive)
26 | Cc1ccc(S(=O)(=O)Nc2cccc3c2O[C@H](CN(C)CC2CCCCC2)[C@H](C)CN([C@H](C)CO)C3=O)cc1 | -4.8% (inactive)
27 | CN1C(=O)c2cc(NC(=O)c3cscn3)ccc2OC[C@@H]2O[C@H](CC(=O)N3CCCCC3)CC[C@H]21 | -16.1% (inactive)
28 | C[C@@H]1CN([C@@H](C)CO)C(=O)Cc2cc(NC(=O)Nc3ccc(C(F)(F)F)cc3)ccc2O[C@H]1CN(C)Cc1ccc(C(=O)O)cc1 | -5.6% (inactive)
29 | Cc1ccc(C(=O)OC(C)CN2CCOCC2)cc1 (stereo not drawn) | -27.6% (inactive)
30 | CC(=O)Nc1ccc2c(c1)C(=O)N(C)[C@@H]1CC[C@@H](CC(=O)NCC3CCCCC3)O[C@@H]1CO2 | -4.32% (inactive)
31 | CCCCCc1c(-c2cccc(Br)c2)ncn1CCc1ccccc1OC | 9.05% (inactive)
32 | C[C@@H]1CN([C@H](C)CO)C(=O)Cc2cc(NC(=O)CCN3CCOCC3)ccc2O[C@H]1CN(C)Cc1ccncc1 | -2.37% (inactive)
33 | COc1ccc(NC(=O)Nc2ccc3c(c2)C(=O)N([C@@H](C)CO)C[C@H](C)[C@@H](CN(C)C(=O)NC2CCCCC2)O3)cc1 | -4.33% (inactive)
34 | O=S(=O)(c1ccccc1)N1C[C@@H]2[C@H](c3ccccc31)[C@H](CO)N2Cc1ccccn1 | 19.7% (inactive)
35 | C[C@H](CO)N1C[C@H](C)[C@@H](CN(C)Cc2ccc(C(F)(F)F)cc2)OCc2ccccc2-c2c(n(C)c3ccccc23)C1=O | 24% (inactive)
36 | C[C@@H]1CN([C@@H](C)CO)C(=O)c2cccc(NC(=O)CCCCCC(=O)Nc3ccccc3N)c2O[C@H]1CN(C)C(=O)Nc1ccccc1 | -12.6% (inactive)
37 | Brc1ccc(COCCc2cn(Cc3ccccc3)c3ccccc23)cc1 | -11.9% (inactive)
38 | CCCNC(=O)C[C@H]1CC[C@H]2[C@H](COc3ccc(NC(=O)CC)cc3C(=O)N2C)O1 | -14.6% (inactive)
39 | C[C@@H]1CN([C@@H](C)CO)C(=O)c2cc(NS(=O)(=O)c3cccs3)ccc2O[C@@H](C)CCCCO[C@@H]1CN(C)C(=O)NC1CCCCC1 | 1.62% (inactive)
40 | O=C(Nc1ccccc1Cl)/C(Cl)=C(\Cl)S(=O)c1ccccc1 (stereo not drawn) | 111% (active)
41 | C[C@@H]1CCCCO[C@H](CN(C)C(=O)Nc2ccc(C(F)(F)F)cc2)[C@@H](C)CN([C@@H](C)CO)C(=O)c2cc(NS(=O)(=O)c3cccs3)ccc2O1 | 80.1% (active)
42 | Cc1ccc(C)c(N2CCN(C(=O)CCCCCn3c(=S)[nH]c4ccc(N5CCOCC5)cc4c3=O)CC2)c1 | 95% (active)
43 | CN(C)C(=O)c1cccc(-c2ccc([C@H]3[C@@H](CO)N4C(=O)CN(C(=O)C5CC5)C[C@@H]34)cc2)c1 | -11.3% (inactive)
44 | CN(C)C(=O)[C@H]1[C@H](CO)[C@H]2Cn3c(ccc(-c4ccc(F)cc4)c3=O)[C@H]2N1C(=O)c1ccccn1 | -7.59% (inactive)
45 | C[C@H]1CN([C@@H](C)CO)S(=O)(=O)c2ccc(-c3cccc(C#N)c3)cc2O[C@H]1CN(C)C(=O)c1ccccc1 | 15.6% (inactive)
46 | COc1ccc(CN2C(=O)C(CC(=O)NCc3cccc4ccccc34)CC(C(=O)N3CCOCC3)=C2C)cc1 (stereo not drawn) | -99.8% (inactive)

Row | SMILES | inhibition
47 | O=C(C[C@H]1CC[C@@H]2[C@H](COC[C@H](O)CN2C(=O)c2ccc3c(c2)OCO3)O1)NC1CCC1 | -16.6% (inactive)
48 | O=C(Cc1ccccc1)N1C[C@@H]2[C@H](c3ccccc31)[C@@H](CO)N2C(=O)C1CCOCC1 | 10.4% (inactive)
49 | Cc1noc(C)c1NC(=O)N(C)C[C@H]1Oc2ccc(NC(=O)C3CCCCC3)cc2CC(=O)N([C@@H](C)CO)C[C@H]1C | -10.9% (inactive)
50 | OC[C@@H]1CN(Cc2ccc(F)cc2)C[C@H](n2cnc3c(NC4CCCC4)ncnc32)O1 | 3.85% (inactive)
51 | O=C(OCC(=O)N1CCN(C(=O)c2ccco2)CC1)c1c(Cl)cccc1Cl | -6.1% (inactive)
52 | C[C@@H]1CN([C@H](C)CO)C(=O)c2cccc(NS(=O)(=O)c3ccc(F)cc3)c2O[C@H]1CN(C)Cc1ccc(Oc2ccccc2)cc1 | 16.4% (inactive)
53 | O=C(NNC(=S)NC(=O)c1cn(-c2ccccc2)nc1-c1ccccc1)c1ccncc1 | -7.23% (inactive)
54 | COc1cccc(C(=O)Nc2nc3ccc(S(C)(=O)=O)cc3s2)c1 | 80.8% (active)
55 | C[C@@H]1CN([C@H](C)CO)C(=O)c2cccc(NC(=O)CCCCCC(=O)Nc3ccccc3N)c2O[C@H]1CN(C)Cc1ccc(Oc2ccccc2)cc1 | 71.9% (active)
56 | Cc1noc(C)c1S(=O)(=O)Nc1ccc2c(c1)CC(=O)N([C@@H](C)CO)C[C@@H](C)[C@@H](CN(C)C(=O)Nc1ccc(C(F)(F)F)cc1)O2 | 4.57% (inactive)
57 | CN(C)CC#Cc1ccc([C@H]2[C@@H](CO)N(C(=O)C3CCC3)[C@H]2C#N)cc1 | 3.44% (inactive)
58 | O=C(C1CCC1)N1C[C@H]2[C@@H](c3ccccc31)[C@@H](CO)N2C(=O)c1ccccc1F | 5.48% (inactive)
59 | COc1ccccc1NC(=O)N1CC(=O)N2[C@H](CO)[C@H](c3ccc(C#Cc4ccccc4)cc3)[C@H]2C1 | -18.8% (inactive)
60 | COC(=O)[C@@]1(Cc2ccc(OC)cc2)[C@H]2c3cc(C(=O)N4CCCC4)n(Cc4ccc(OC(F)(F)F)cc4)c3C[C@H]2CN1C(=O)c1ccccc1 | 77% (active)
61 | Cc1ccc(C(=O)Oc2ccc(C(=S)N3CCOCC3)cc2)cc1 | -7.47% (inactive)
62 | Cc1cc(=O)c2ccc(NC(=O)c3ccccc3)cc2[nH]1 | -7.38% (inactive)
63 | C[C@@H]1CCCCO[C@@H](CN(C)S(=O)(=O)c2cn(C)cn2)[C@H](C)CN([C@H](C)CO)C(=O)c2cc(NS(=O)(=O)c3ccc(Cl)cc3)ccc2O1 | 4.97% (inactive)
64 | CCS(=O)(=O)Nc1ccc2c(c1)C(=O)N(C)[C@H]1CC[C@H](CC(=O)N[C@@H]3CCN(Cc4ccccc4)C3)O[C@H]1CO2 | -7.99% (inactive)
65 | COc1cc(/C=N/Nc2ccc(C)cc2)cc(Br)c1O | -15% (inactive)
66 | C[C@@H]1CN([C@H](C)CO)C(=O)c2cccc(NC(=O)c3nc4ccccc4s3)c2O[C@H]1CN(C)S(=O)(=O)c1ccc(Cl)cc1 | 66.2% (active)
67 | COc1ccccc1CCn1cnc(-c2ccccc2)c1C(C)C | 14.5% (inactive)
68 | C[C@H](NC(=O)C[C@@H]1CC[C@@H](NC(=O)Cc2ccccn2)[C@@H](CO)O1)c1ccccc1 | 26% (inactive)
